Assay outcomes (PubChem)
DT40 TDP1 no CPT = qHTS for Inhibitors of human tyrosyl-DNA phosphodiesterase 1 (TDP1): qHTS in cells in absence of CPT | DT40 Tdp1-/- hTDP1 cells, no CPT, ATP luminescence, 48 h | Potency, µM (top dose mostly 46.2 µM), inactives show at the highest dose activity change, negative = growth inhibition, actives largely listed as inhibitors | 420,000 tested, 15% active | AID 686978, 2013; further: nearly all actives have a fitted effect of over 55% in size
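Chicken DT40 Tdp1-/- cells complemented with human TDP1, screened without camptothecin (DMSO vehicle only), 400 cells/well. Compounds pin-transferred, cells incubated at 37 °C for at least 48 hr. Growth read as ATP-dependent luminescence (CellTiter-Glo, 30 min at RT).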
HT1080 IDH1KD tx = HT-1080 IDH1 knockdown cell toxicity (counter line); HT-1080 IDH1 knockdown viability, ATP luminescence, 48 h; Potency, µM (doses to about 46.1 µM), inactives show at the highest dose activity, negative = toxicity, actives largely listed as cytotoxic; 360,000 tested, 2% active;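 further: 0% = DMSO wells and -100% = cell-free medium wells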
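Knockdown cells (IDH1KD HT-1080) received compounds 2 h after plating at 750 cells/well and were kept 48 h at 37 °C in 5% FBS RPMI. A CellTiter-Glo luminescence read gave % activity for curve fitting.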
KB-V1 cytotox = kills drug-selected multidrug resistant KB-V1 cells; AID 1347076; Potency, µM (highest dose often 46.1 µM), most hits filed as cytotoxic; 400,000 tested, 3.4% active; KB-V1 MDR cells viability, CellTiter-Glo, 72 h; further: nearly all actives have a fitted effect of over 60% in size
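Cytotoxicity toward P-gp-expressing KB-V1 cells was determined as loss of CellTiter-Glo luminescence after 72 h at 37 degrees C. Compounds were tested in quantitative HTS format across a concentration range, with curves fitted to normalized data.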
HT1080NT lethal = kills 2HG-producing HT-1080-NT fibrosarcoma cells; 360,000 tested, 1.6% active; Potency, µM (doses to about 46.1 µM), inactives show at the highest dose activity, negative = less viability, hits mostly cytotoxic; HT-1080-NT fibrosarcoma viability, CellTiter-Glo ATP luminescence, 48 h;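 further: NT is the 2HG producing partner of a matched IDH1 knockdown line; 0% = DMSO-treated cells and -100% = media-only wells without cells; nearly all actives have a fitted effect of over 55% in size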
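Toxicity toward the 2HG-producing NT line was scored as %Activity, normalised to DMSO and no-cell wells, from CellTiter-Glo luminescence after 48 hours' treatment.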
KB-3-1 cytotox = kills parental KB-3-1 adenocarcinoma cells | KB-3-1 viability, CellTiter-Glo ATP luminescence, 72 h | Potency, µM (titrated, usually from 46.1 µM), most hits filed as cytotoxic | 400,000 tested, 1.4% active | AID 1347075; further: nearly all actives have a fitted effect of over 60% in size
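Cytotoxicity in the drug-sensitive parental line KB-3-1 was scored as loss of CellTiter-Glo luminescence following 72 h incubation with compound. Values come from curve fitting of normalized concentration-response data.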
TDP1 cell CPT = growth inhibition of DT40 Tdp1-/-;hTDP1 cells with camptothecin (screen for TDP1 inhibitors). chicken DT40 Tdp1-/-;hTDP1 cells + 20 nM CPT, ATP luminescence, 48 h. 420,000 tested, 12% active. Potency, µM (titrated, usually from 46.2 µM), inactives show top-dose activity change, negative = growth inhibition, usual class: inhibitors; further: nearly all actives have a fitted effect of over 55% in size
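Chicken DT40 Tdp1-/- cells complemented with human TDP1, 400 cells/well, exposed to compounds plus 20 nM camptothecin for at least 48 h at 37 C; viability read as ATP content by CellTiter-Glo luminescence.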
Numbers without * were called inactive; i = inactive; ? = inconclusive; / = no result shown. This is a sample that favours compounds with a hit; in the whole collection about 19% have one here. The call rests on the fitted dose curve; in most records, active means well fitted curve in the direction sought with a large enough effect; inconclusive means small, poorly fitted or top-dose-only effect, or another doubt; inactive means no such curve, though single readings can be large; an effect the other way counts as inactive or inconclusive. Unless noted, on the % scale 0 is the no-effect control and ±100 the full control effect; potency means the concentration at half of the fitted maximal effect.

SMILES	DT40 TDP1 no CPT	HT1080 IDH1KD tx	KB-V1 cytotox	HT1080NT lethal	KB-3-1 cytotox	TDP1 cell CPT
CCCCOc1cccc(NC(=O)c2cccc(C(=O)Nc3cccc(OCCCC)c3)c2)c1	7.31µM*	/	/	/	/	18.4µM*
COc1ccc(C(CNC(=O)CNC(=O)c2cccc(F)c2)N2CCOCC2)cc1 (configuration not stated)	-6.5%	-1.2%	i	10.8%	i	6.4%
O=C1/C(=C/c2ccncc2)SC(=S)N1C1CCS(=O)(=O)C1 (configuration not stated)	8.2µM*	-29.3%	?	?	?	5.8µM*
CCN(CC)CCCN(C(=O)c1ccc(F)cc1)c1nc(-c2ccc(OC)cc2)cs1	10.3µM*	23.1µM*	i	?	i	13µM*
COCC(C)(C)COS(N)(=O)=O	11.7%	14.8%	i	20.5%	i	2.2%
COC(=O)C(=Cc1ccncc1)c1cccc2ccccc12	13µM*	-23.8%	?	-0.3%	i	6.51µM*
Cc1ccc(C(C)C)c(OCCCN2C(=O)NC(C)(C)C2=O)c1	-25.0%	1.4%	14.6µM*	-0.8%	i	3.5%
CC(=O)Oc1c(/C=C(\C#N)C(N)=O)[nH]c2ccccc12	?	-11.0%	i	?	i	16.4µM*
CCOC(=O)Cc1nnc2c(Nc3ccccc3F)nc3nonc3n12	23.1µM*	?	i	?	?	23.1µM*
COc1ccc(OCCNc2cc(N3CCCCC3)ccc2[N+](=O)[O-])cc1	23.1µM*	-2.8%	i	-12.5%	i	18.4µM*
O=C(c1ccc(-c2ccccc2)cc1)N1CCC2CC1c1cc(-c3ccc4c(c3)OCO4)ccc12 (configuration not stated)	?	4.5%	i	5.8%	i	?
O=C(Nc1ccccc1)c1ccc(=O)n(Cc2cccc(Cl)c2)c1	-10.6%	-6.4%	?	-11.6%	i	6.7%
COc1ccc(CSC(=S)NNc2ccccc2)cc1	18.4µM*	13µM*	i	?	?	?
COC(=O)c1ccc(NC(=S)NCc2ccco2)cc1	-22.4%	-15.5%	i	-2.6%	i	-3.8%
CCOc1cc(N2CCOCC2)c(OCC)cc1NC(=S)NCCCOC	-6.9%	23.7%	i	23.9%	i	-1.9%
COc1cc(NC(=O)c2cc(Cl)ccc2Cl)ccc1NC(=O)c1cc2ccccc2o1	4.61µM*	/	i	/	i	5.8µM*
CCCCCC(=O)N1C[C@@H](n2cc(-c3ccc(F)cc3)nn2)[C@H](O)C[C@@H]1c1ccccc1	?	-22.4%	?	-18.0%	i	?
CCOC(=O)c1ccc(NC(=O)CN2c3ccccc3S(=O)(=O)c3ccccc32)cc1	?	/	i	/	i	?
Cc1ccc(CN2CCc3c(OCc4ccc(F)cc4)cccc3C2=O)cc1	?	-18.3%	5.8µM*	-20.9%	?	?
O=C(Cc1ccc(Cl)cc1)Nc1cccc(S(=O)(=O)Nc2ccccc2F)c1	?	-0.1%	i	0.4%	i	-6.6%
O=C(CSc1nnc(CNC(=O)C23CC4CC(CC(C4)C2)C3)n1-c1ccccc1)Nc1ccc(F)cc1	?	-26.4%	i	-17.9%	i	?
COc1cccc(CNc2nc(-c3cccnc3)nc3ccccc23)c1	?	?	i	?	i	?
COc1ccc(/C=N/Nc2nc(Nc3ccccc3)nc(N3CCCC3)n2)cc1[N+](=O)[O-]	16.4µM*	?	?	14.6µM*	i	?
Cc1onc(-c2c(F)cccc2Cl)c1C(=O)OCC(=O)c1c[nH]c2ccccc12	18.4µM*	?	i	?	i	?
COc1ccc(/C=N/Nc2nc(C)cc(-c3ccccc3)n2)c(OC)c1	20.6µM*	21.3%	i	9.7%	i	13.2%
SMILES	DT40 TDP1 no CPT	HT1080 IDH1KD tx	KB-V1 cytotox	HT1080NT lethal	KB-3-1 cytotox	TDP1 cell CPT
O=c1[nH]c(CSc2nnc(-c3ccccc3)n2C2CCCCC2)nc2ccccc12	20.6µM*	-6.3%	i	-2.2%	i	?
O=C(C1CC(=O)N(C2CCCC2)C1)N1CCN(c2cccc(Cl)c2)CC1 (configuration not stated)	23.1µM*	-18.6%	/	-11.7%	/	18.4µM*
CN(C)c1ccc(/C=C/N2C=CCc3c2ccc2ccccc32)cc1	0.0891µM*	/	?	/	0.581µM*	0.0794µM*
O=C(O)Cc1sc(Nc2ccc(F)cc2)nc1-c1cccs1	5.7%	-1.7%	i	3.9%	i	10.9%
CCn1cc2nc(SCC(=O)Nc3ccc(OC)cc3OC)n(Cc3ccc(Cl)cc3)c(=O)c2n1	18.4µM*	/	i	/	i	20.6µM*
COc1ccccc1CCn1cnc(Cc2cccc(F)c2)c1C(C)C	?	?	18.4µM*	?	?	?
CSCCC(NC(=O)/C(=C/c1ccco1)NC(=O)c1ccc(Br)o1)C(=O)O (configuration not stated)	-4.7%	0.0%	i	18.4%	i	0.2%
Cc1cc(C(C)(C)C)oc1C(=O)N(CC(=O)NC1CCCC1)Cc1ccccc1Cl	13µM*	?	?	-27.5%	i	13µM*
Cc1ccc(-c2csc3ncnc(SCC(N)=O)c23)cc1	?	-25.0%	?	-18.2%	i	?
COc1ccc(C(=O)N=C2SC3CS(=O)(=O)CC3N2c2ccc(C(C)=O)cc2)cc1 (configuration not stated)	18.6%	15.1%	?	18.2%	i	5.5%
O=C(Nc1ccc(S(=O)(=O)Nc2nccs2)cc1)c1ccc(=O)[nH]c1	8.6%	8.2%	i	12.7%	i	11.1%
COc1ccc(C(=O)Nc2ccc(N3CCN(C(=O)C(C)C)CC3)cc2)cc1[N+](=O)[O-]	11.6µM*	29.6%	i	21.3%	i	?
CC(N)c1csc(Nc2ncccn2)n1 (configuration not stated)	?	4.3%	i	-1.2%	i	-11.3%
CCN(CC)C(=O)C1=C(C)N(Cc2ccccc2)C(=O)C(CC(=O)NCCCN(C)C)C1 (configuration not stated)	-11.5%	7.6%	i	-0.1%	i	-3.1%
[N-]=[N+]=CC(=O)C(c1ccccc1)(c1ccccc1)c1ccccc1	?	1.1%	?	4.2%	i	3.3%
